Data published in paper PMC4242493, “Sequence specificity incompletely defines the genome-wide occupancy of Myc”.
Whole data set: some 33,000 sequences, median “normalized occupancy” near 0.075, cut for the highest 2% near 0.095. This is one part of a sample in which the highest values are shown more often than they occur.

Each sequence was assayed against MaxL homodimer (Homo sapiens, UniProt P61244 1-160) (assay: universal protein-binding microarray (PBM); PBS-based mixture, 10 nM His-tagged protein dimer, 2% milk, 200 ng/uL BSA, 50 ng/uL salmon testes DNA, 0.02% TX-100; detection with Alexa 488 anti-His antibody;; high values mean tight binding). Conditions: protein: recombinant; tags: C-terminal His-tag (pET21a); chain copies: 2; dsDNA, one strand shown.
In short: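 His-tagged protein dimer at 10 nM was bound to Agilent 4 x 44 K 'all 10-mer' universal arrays and detected with 10 ng/μL fluorophore-conjugated anti-His antibody on a GenePix 4400A, giving an intensity per 8-mer. Binding occupancy normalises each intensity to the top-ranked one.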

Chain of MaxL homodimer (P61244 whole entry): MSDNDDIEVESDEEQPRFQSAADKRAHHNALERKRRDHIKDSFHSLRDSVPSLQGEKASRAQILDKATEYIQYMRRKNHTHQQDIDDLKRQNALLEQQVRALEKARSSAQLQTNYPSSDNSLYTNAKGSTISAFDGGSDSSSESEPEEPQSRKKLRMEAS

Sequence | binding signal [normalized occupancy]
CGCATTCA | 0.0752
AGGTGGAG | 0.0827
ACATGGGA | 0.0901
ATGTGATC | 0.0964
GACATCCC | 0.0774
ACATGGAT | 0.101
GATGCACC | 0.0775
AAACCACG | 0.0972
CTAAGAAA | 0.0728
GAACGTGA | 0.0801
GCGTACAA | 0.0756
CACGCCTA | 0.0938
ATTAGTAC | 0.0786
GATGTGCC | 0.0796
AGATTTGC | 0.0766
CCGTGCAC | 0.0816
GCCATGGC | 0.0823
ATCGCGTG | 0.127
CTTTCCAA | 0.0733
ACATGTAA | 0.0953
GCGGGTCA | 0.0811
ATGACATA | 0.0825
CGCATTTC | 0.0783
CGACGTGA | 0.0883
AACTCACT | 0.0726

Sequence | binding signal [normalized occupancy]
CGGGTGAC | 0.0779
CAATCTCG | 0.0753
AGACCCTC | 0.0752
CAGCACGC | 0.0982
AACGAGAC | 0.075
AACCATGA | 0.0836
AACCTTGT | 0.0729
ATGAGGGG | 0.0902
AGCTACAA | 0.0722
TTGAGAAA | 0.0807
GGTGATCA | 0.0835
CGGCATCC | 0.078
CACACGAG | 0.0978
AACGCCCG | 0.0749
CGATGCTC | 0.0773
TCATGCAA | 0.0829
CATCAAGC | 0.0726
CCTAGATA | 0.0756
ACAGCATA | 0.0896
AGTGTGTG | 0.0828
GATCACGA | 0.0786
AGAATGGA | 0.0768
ATGTGATG | 0.0968
ACAACATA | 0.0833
AAGCGTTC | 0.0728

Sequence | binding signal [normalized occupancy]
CCAGAATC | 0.0733
AGGTGGTA | 0.0821
CAGCATAA | 0.0808
ACACGCCC | 0.0863
CCATGTAC | 0.086
ATCCACAG | 0.078
CCACATAG | 0.0803
ATCATGGC | 0.0863
ACCACGCT | 0.123
GGACATGA | 0.0803
AACCACGA | 0.0902
CCAATGCG | 0.0793
AGCGCATG | 0.109
CGCCTCTC | 0.0756
CAAATGCG | 0.0791
ACACCTGT | 0.0912
AGCACATG | 0.187
ACATAGAA | 0.0839
AATTAAGC | 0.0756
CATGTTTA | 0.0975
AAACGCGT | 0.08
CCTAGAAC | 0.0744
ACCCATGC | 0.108
ACATGGCC | 0.0878
ACCATGAG | 0.0976

Sequence | binding signal [normalized occupancy]
CATCGTGG | 0.0917
GACGGCGA | 0.0752
AAGTGAGG | 0.0763
GATGGCCA | 0.0755
GAACGTGC | 0.0931
CTGCACGA | 0.0824
GCATAGCC | 0.0775
CACCTGGG | 0.0841
CCGTGGTA | 0.0806
CGGCAGCC | 0.0724
ACATGCAC | 0.0954
CCGTGGCG | 0.0765
AAATGCAT | 0.079
ATAACGTA | 0.0784
AGATGTGG | 0.0868
AGCATCCG | 0.0757
CACGCAAG | 0.0838
AACGAGGA | 0.088
AGCATGCC | 0.112
ACTTGACA | 0.0819
ATGTGAGG | 0.0857
ATGTCACG | 0.101
AAGGTGAC | 0.0729
CTACACGA | 0.0821
ACATGTGC | 0.197

Sequence | binding signal [normalized occupancy]
CTCATGAA | 0.0856
CAATTTCA | 0.0751
CGTTGCCA | 0.0801
AACGAGGG | 0.0775
CAATGCCG | 0.0728
CACGCCTC | 0.0974
TCATGGGA | 0.0807
CCCTTGCA | 0.0735
GAATTACC | 0.072
CGTGTGCC | 0.0918
AGTGTGCA | 0.0821
CGCATGAC | 0.105
TCCACGCA | 0.0885
TACATGGA | 0.0848
CACGCGAG | 0.111
CGGCATGC | 0.109
ATCTATTG | 0.078
ATGCGTGA | 0.0965
CAGTAATA | 0.0775
AGCGTGGA | 0.106
GCATGGGA | 0.0967
TCGACAGA | 0.0736
AGGCACAG | 0.075
CCGTCCTC | 0.0798
AATGCTGG | 0.0789

Sequence | binding signal [normalized occupancy]
CAGCGTCA | 0.0719
CACACATC | 0.0888
CCGAATGA | 0.0745
ACATGGAG | 0.0868
TCACATGA | 0.109
GGCCACGA | 0.0815
GTAAATCA | 0.0784
CTCGTGAA | 0.0894
GAATTCTA | 0.0768
GCGTGTTA | 0.101
GCTCGTGA | 0.0843
AAGTTCAG | 0.0751
CATACACG | 0.097
AGCTGCCA | 0.0736
ACACGCCT | 0.0971
CACGTGCG | 0.641
ATGCGGAG | 0.0844
ACACGTTC | 0.102
CCCTAATA | 0.0744
CTCAGTAC | 0.0743
AAGCACGG | 0.0779
CTGTTGTA | 0.0736
AATGCTCA | 0.0829
AACGCGTT | 0.0813
GATATTCC | 0.0765

Sequence | binding signal [normalized occupancy]
AGCGCCTA | 0.0724
GATGGAAC | 0.0776
CTCGTGGA | 0.103
AGCGCACG | 0.0877
GGACAACA | 0.0742
CGCGCGCC | 0.0783
AACATGCC | 0.089
CTACCCGA | 0.0741
AAATACAA | 0.076
CTACGCAC | 0.0773
GGTCTTAA | 0.075
GCCTACCC | 0.0797
AGGCACAT | 0.098
TAAATAAA | 0.0766
ATCGTGGC | 0.086
AAGTGGGA | 0.0771
AATTGCCA | 0.0744
ACAAACCT | 0.0779
ACCACACT | 0.0849
CAAATGTA | 0.0834
TAACTAGA | 0.0765
CCGTCATC | 0.0727
ATGGGTAG | 0.0856
